Where “and” joins values, the source holds several entries; their conditions need not be identical. Equal values may be shown once. Out of some 5,500 compounds screened, about 2,000 (36%) were called active. Roughly 18% stayed inconclusive and do not appear here. No stated cut-off is given here; in the data, active means normalized growth mostly below about 0.91 (no sharp cut-off); inconclusive means no clear call, values can overlap the other calls; inactive means mostly above about 0.92. The list shows a part of the results.
Experiment: chemical genetic growth profiling, strain panel (AID 1159580);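 further: tested at 20 µM; growth read once vehicle control cultures reached saturation at 30 °C; 1 = growth at the plate median or of vehicle wells; lower values mean less growth of the strain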
Details: growth OD

Measured: normalized growth

CCCNC(C)C(=O)Nc1ccccc1C (stereo unspecified)
inactive: S. cerevisiae deletion strains, locus YJR066W, strain TOR1, hits give low values 0.979 | S. cerevisiae deletion strains, locus YJR075W, strain HOC1, hits give low values 1.01 | S. cerevisiae deletion strains, locus YKL009W, strain mrt4, hits give low values 1 | S. cerevisiae deletion strains, locus YKL068W, hits give low values 0.99 | S. cerevisiae deletion strains, locus YKL085W, strain MDH1 (second series), hits give low values 1 | S. cerevisiae deletion strains, locus YKL085W, strain MDH1, hits give low values 1 | S. cerevisiae deletion strains, locus YKL160W, strain elf1, hits give low values 1.01 | S. cerevisiae deletion strains, locus YKL190W, strain CNB1, hits give low values 1 | S. cerevisiae deletion strains, locus YKR001C, strain vps1, hits give low values 1 | S. cerevisiae deletion strains, locus YKR026C, strain gcn3, hits give low values 1 | S. cerevisiae deletion strains, locus YKR091W, strain srl3, hits give low values 1 | S. cerevisiae deletion strains, locus YLL001W, strain dnm1, hits give low values 1.01 | S. cerevisiae deletion strains, locus YLL026W, hits give low values 1.01 | S. cerevisiae deletion strains, locus YLL041C, strain sdh2, hits give low values 0.997 | S. cerevisiae deletion strains, locus YLR027C, strain aat2, hits give low values 1.01 | S. cerevisiae deletion strains, locus YLR039C, strain RIC1, hits give low values 1.03 | S. cerevisiae deletion strains, locus YLR058C, strain SHM2, hits give low values 1.01 | S. cerevisiae deletion strains, locus YLR102C, strain apc9, hits give low values 0.989 | S. cerevisiae deletion strains, locus YLR113W, strain HOG1, hits give low values 1.09 | S. cerevisiae deletion strains, locus YLR221C, strain rsa3, hits give low values 0.988 | S. cerevisiae deletion strains, locus YLR258W, strain gsy2, hits give low values 0.999 | S. cerevisiae deletion strains, locus YLR262C, strain YPT6 (second series), hits give low values 1.02 | S. cerevisiae deletion strains, locus YLR262C, strain YPT6, hits give low values 1.07 | S. cerevisiae deletion strains, locus YLR268W, strain sec22, hits give low values 0.989 | S. cerevisiae deletion strains, locus YLR320W, strain mms22, hits give low values 1.01 | S. cerevisiae deletion strains, locus YLR330W, strain CHS5, hits give low values 1.01 | S. cerevisiae deletion strains, locus YLR342W, strain FKS1 (second series), hits give low values 0.996 | S. cerevisiae deletion strains, locus YLR342W, strain FKS1, hits give low values 1.01 | S. cerevisiae deletion strains, locus YLR357W, strain rsc2, hits give low values 0.981 | S. cerevisiae deletion strains, locus YLR370C, strain arc18, hits give low values 1.01 | S. cerevisiae deletion strains, locus YLR371W, strain rom2, hits give low values 0.983 | S. cerevisiae deletion strains, locus YLR384C, strain iki3, hits give low values 1.01 | S. cerevisiae deletion strains, locus YLR418C, strain cdc73, hits give low values 0.967 | S. cerevisiae deletion strains, locus YML016C, strain PPZ1, hits give low values 1.01 | S. cerevisiae deletion strains, locus YML032C, strain rad52, hits give low values 0.987 | S. cerevisiae deletion strains, locus YML120C, strain ndi1, hits give low values 1 | S. cerevisiae deletion strains, locus YML124C, strain tub3, hits give low values 0.989 | S. cerevisiae deletion strains, locus YMR058W, strain fet3, hits give low values 1 | S. cerevisiae deletion strains, locus YMR078C, strain ctf18, hits give low values 0.993 | S. cerevisiae deletion strains, locus YMR125W, strain sto1, hits give low values 1.02 | S. cerevisiae deletion strains, locus YMR129W, hits give low values 1 | S. cerevisiae deletion strains, locus YMR205C, strain PFK2, hits give low values 1 | S. cerevisiae deletion strains, locus YMR223W, strain ubp8, hits give low values 0.972 | S. cerevisiae deletion strains, locus YMR231W, strain pep5, hits give low values 1.01 | S. cerevisiae deletion strains, locus YMR263W, strain SAP30, hits give low values 1 | S. cerevisiae deletion strains, locus YMR307W, strain GAS1, hits give low values 0.949 | S. cerevisiae deletion strains, locus YNL067W, strain RPL9B, hits give low values 1.02 | S. cerevisiae deletion strains, locus YNL071W, strain lat1, hits give low values 1 | S. cerevisiae deletion strains, locus YNL153C, strain GIM3, hits give low values 0.963 | S. cerevisiae deletion strains, locus YNL175C, strain NOP13, hits give low values 1.01 | S. cerevisiae deletion strains, locus YNL183C, strain NPR1, hits give low values 1 | S. cerevisiae deletion strains, locus YNL197C, strain WHI3, hits give low values 1.04 | S. cerevisiae deletion strains, locus YNL209W, strain ssb2, hits give low values 1 | S. cerevisiae deletion strains, locus YNL224C, strain SQS1, hits give low values 0.989 | S. cerevisiae deletion strains, locus YNL233W, strain BNI4, hits give low values 1.03 | S. cerevisiae deletion strains, locus YNL248C, strain rpa49, hits give low values 1.01 | S. cerevisiae deletion strains, locus YNL250W, strain rad50, hits give low values 0.983 | S. cerevisiae deletion strains, locus YNL271C, strain bni1, hits give low values 0.996 | S. cerevisiae deletion strains, locus YNL298W, strain CLA4, hits give low values 0.985 | S. cerevisiae deletion strains, locus YNL307C, strain MCK1, hits give low values 0.998 | S. cerevisiae deletion strains, locus YNL322C, strain KRE1 (second series), hits give low values 1 | S. cerevisiae deletion strains, locus YNL322C, strain KRE1, hits give low values 1 and 1.02 | S. cerevisiae deletion strains, locus YNR049C, strain mso1, hits give low values 1.01 | S. cerevisiae deletion strains, locus YNR052C, strain pop2, hits give low values 0.998 | S. cerevisiae deletion strains, locus YOL006C, strain TOP1, hits give low values 1.04 | S. cerevisiae deletion strains, locus YOL012C, strain htz1 0.66 | S. cerevisiae deletion strains, locus YOL147C, strain pex11, hits give low values 0.979 | S. cerevisiae deletion strains, locus YOR001W, strain rrp6, hits give low values 0.994 | S. cerevisiae deletion strains, locus YOR061W, strain CKA2, hits give low values 1.02 | S. cerevisiae deletion strains, locus YOR069W, strain VPS5, hits give low values 1 | S. cerevisiae deletion strains, locus YOR070C, strain gyp1, hits give low values 1 | S. cerevisiae deletion strains, locus YOR080W, strain dia2, hits give low values 0.999 | S. cerevisiae deletion strains, locus YOR083W, strain WHI5 (second series), hits give low values 1.01 | S. cerevisiae deletion strains, locus YOR083W, strain WHI5, hits give low values 1 | S. cerevisiae deletion strains, locus YOR106W, strain vam3, hits give low values 1 | S. cerevisiae deletion strains, locus YOR136W, strain idh2, hits give low values 0.992 | S. cerevisiae deletion strains, locus YOR144C, strain elg1, hits give low values 0.977 | S. cerevisiae deletion strains, locus YOR184W, strain ser1, hits give low values 0.968 | S. cerevisiae deletion strains, locus YOR231W, strain MKK1, hits give low values 1.09 | S. cerevisiae deletion strains, locus YOR265W, strain rbl2, hits give low values 1.01 | S. cerevisiae deletion strains, locus YOR270C, strain vph1, hits give low values 0.987 | S. cerevisiae deletion strains, locus YOR290C, strain snf2, hits give low values 0.992 | S. cerevisiae deletion strains, locus YOR316C, strain cot1, hits give low values 0.998 | S. cerevisiae deletion strains, locus YPL051W, strain arl3, hits give low values 1 | S. cerevisiae deletion strains, locus YPL055C, strain LGE1, hits give low values 1 | S. cerevisiae deletion strains, locus YPL078C, strain atp4, hits give low values 0.999 | S. cerevisiae deletion strains, locus YPL106C, strain sse1, hits give low values 0.989 | S. cerevisiae deletion strains, locus YPL240C, strain hsp82, hits give low values 1.01 | S. cerevisiae deletion strains, locus YPL241C, strain CIN2, hits give low values 1.01 | S. cerevisiae deletion strains, locus YPL256C, strain CLN2, hits give low values 1.09 | S. cerevisiae deletion strains, locus YPR119W, strain clb2, hits give low values 0.99 | S. cerevisiae deletion strains, locus YPR141C, strain kar3, hits give low values 0.984 | S. cerevisiae deletion strains, locus YPR163C, strain tif3, hits give low values 0.99 | S. cerevisiae deletion strains, locus YPR167C, strain met16, hits give low values 0.994 | S. cerevisiae deletion strains, strain wtn01, hits give low values 0.993 | S. cerevisiae strains, strain wild type, hits give low values 1.01

From PubChem BioAssay AID1159580 (chemical genetic matrix, 2015)
